Screening results deposited in PubChem BioAssay by National Center for Advancing Translational Sciences (NCATS).
A selection: hits, their analogues and other compounds. The true share with any hit is near 9.2%.
FLuc counter = qHTS profiling assay for firefly luciferase inhibitor/activator using purifed enzyme and Km concentrations of substrates (counterscreen for miR-21 project); AID 588342, 2011; Luciferin 4-monooxygenase (Photinus pyralis), P08659; Potency, µM (highest dose often 57.5 µM), inactives show top-dose activity change, negative = inhibition, hits mostly inhibitors; 6.9% of 360,000 active; purified FLuc, Km substrates, luminescence inhibition;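 note: plate controls were vehicle for no effect and reference inhibitor for full effect; nearly all actives have a fitted effect of over 55% in size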
Target sequence (P08659 whole entry, looked up): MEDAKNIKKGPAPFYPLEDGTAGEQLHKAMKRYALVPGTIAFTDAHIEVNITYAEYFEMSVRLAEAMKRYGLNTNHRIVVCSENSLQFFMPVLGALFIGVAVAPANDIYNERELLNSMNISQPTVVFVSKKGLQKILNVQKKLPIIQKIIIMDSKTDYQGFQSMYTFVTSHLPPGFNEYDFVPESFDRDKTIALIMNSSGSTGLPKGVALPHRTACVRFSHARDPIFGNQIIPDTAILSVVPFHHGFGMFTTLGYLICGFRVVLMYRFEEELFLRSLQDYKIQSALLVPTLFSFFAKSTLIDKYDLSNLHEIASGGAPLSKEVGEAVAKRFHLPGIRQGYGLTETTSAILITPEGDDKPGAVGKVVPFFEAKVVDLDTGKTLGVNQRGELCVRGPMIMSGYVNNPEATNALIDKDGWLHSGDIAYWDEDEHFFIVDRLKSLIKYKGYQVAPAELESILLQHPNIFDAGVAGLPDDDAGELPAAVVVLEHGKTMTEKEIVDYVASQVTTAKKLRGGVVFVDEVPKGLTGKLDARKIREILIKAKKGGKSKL
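Biochemical qHTS of compounds, final roughly 60 µM downward over six points, against 10 nM purified firefly luciferase using Km concentrations of substrates (10 uM D-luciferin, 10 uM ATP) in Tris acetate pH 7.5 buffer; luminescence output.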
NPC1 promoter act = qHTS Assay for NPC1 Promoter Activators; Huh7 NPC1 promoter luciferase reporter, 24 h; 2.4% of 320,000 active; Potency, µM (doses to about 9.22 µM), for the others: top-dose activation, hits mostly activators; note: % of control where 0% means no effect; nearly all actives have a fitted effect of over 60% in size
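NPC1 promoter–luciferase Huh7 cells; 24 h compound; luminescence.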
ELG1 genotox = qHTS screen for small molecules that induce genotoxicity in human embryonic kidney (HEK293T) cells expressing luciferase-tagged ELG1; AID 504466, 2011; HEK293T ELG1-luciferase reporter, luminescence, 16 h; 1.3% of 330,000 active; Potency, µM (titrated, usually from 46 µM), without a hit: at the top dose activity change, positive = activation, hits mostly activators; note: % of control where 0% means no effect; nearly all actives have a fitted effect of over 60% in size
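After overnight (16 hr) compound treatment at 37 °C, ELG1-luciferase HEK293T cells were lysed with ONE-Glo; luminescence quantified 30 min later at room temperature.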
Rab9 prom act = qHTS Assay for Rab9 Promoter Activators; Huh7 Rab9 promoter-luciferase reporter, luminescence, 24 h; 2.8% of 320,000 active; AID 485297, 2010; Potency, µM (titrated, usually from 9.22 µM), inactives show top-dose activation, negative = inhibition, hits mostly activators; note: % of control where 0% means no effect; nearly all actives have a fitted effect of over 60% in size
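Luminescence from Amplite-detected luciferase (10 minutes, ambient) reports Rab9 promoter activation. Before that, stable Rab9-luciferase Huh7 cells (1500/well, reduced-serum OP-MEM I plus 10% FBS) were exposed to compound for 24 hours at 37C.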
SMN2 splice up = qHTS Assay for Enhancers of SMN2 Splice Variant Expression; Potency, µM (highest dose often 46.1 µM), for the others: at the top dose activity change, positive = activation, hits mostly activators; AID 1458, 2008; HEK293 SMN2-luciferase splicing reporter, luminescence, 30-36 h; 2.8% of 210,000 active; note: % of control where 0% means no effect; nearly all actives have a fitted effect of over 55% in size
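HEK293 cells carry an SMN2 […]–luciferase reporter in which exon 7 inclusion puts luciferase in frame. Cells were plated 10-12 h before compound addition, then incubated 30-36 h at 37C. ONE-Glo luminescence was read; sodium butyrate at 4.5 mM final served as control.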
ELG1 repair inh = qHTS screen for small molecules that inhibit ELG1-dependent DNA repair in human embryonic kidney (HEK293T) cells expressing luciferase-tagged ELG1 | HEK293T ELG1-luciferase reporter, luminescence, 16 h; DNA damage induced by 5-fluorouridine | Potency, µM (doses to about 46.1 µM), for the others: top-dose activity change, negative = inhibition, usual class: inhibitors | 2.3% of 330,000 active | AID 504467, 2011; note: % is set by controls: 0 for no effect and ±100 for the full control effect; nearly all actives have a fitted effect of over 55% in size
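Step one: seed 2,000 cells per well. Step two: pin-transfer compound or DMSO alongside 5-fluorouridine. Step three: incubate 16 hr, 37 °C, 5% CO2. Step four: add ONE-Glo, wait 30 min, read luminescence.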
* hit, by the source's call; ? = inconclusive; · = not tested or not shown; [ ] = remark or other dose. Calls come from the whole dose curve; as a rule, active = well fitted curve in the direction sought with a large enough effect; inconclusive = small, poorly fitted or top-dose-only effect, or another doubt; inactive = no such curve, though single readings can be large; an effect the other way counts as inactive or inconclusive. Potency is the fitted concentration of half-maximal effect.

SMILES	FLuc counter	NPC1 promoter act	ELG1 genotox	Rab9 prom act	SMN2 splice up	ELG1 repair inh
COCCn1c(SCC(=O)N2CCc3ccccc3C2)nc2cc(Cl)ccc2c1=O	1.3%	0.3%	-14.6%	1.2%	-14.8%	23.1µM*
COc1cc(NC(=O)/C=C/c2ccccc2)c(C(=O)O)cc1OC	6.01µM*	3.5%	14.9%	7.0%	·	?
COc1cc(C)ccc1OCc1cc(C(=O)N2CCCCCCC2)no1	21.3µM*	?	?	4.47µM*	·	?
O=C(Nc1nc2ccccc2s1)NC1CCCCC1	1.9µM*	1.41µM*	?	0.631µM*	·	?
COc1ccc(NS(=O)(=O)c2ccc3oc(Nc4ccc5c(c4)OCCO5)nc3c2)cc1	19µM*	0.7%	3.4%	13.2%	6.6%	?
COCCn1c(C)cc(O)c(C(c2ccccc2)N2CCN(C)CC2)c1=O (centres undefined)	-5.8%	·	·	·	·	·
COc1ccc(CNC(=O)CSc2ncn[nH]2)cc1OC	0.0%	1.6%	0.0%	-0.2%	·	-0.4%
NCCOc1ccccc1-c1ccccc1	5.9%	-2.3%	0.2%	4.47µM*	25.0%	-0.4%
O=C(N/N=C/c1cn(-c2ccccc2)nc1-c1ccc2c(c1)OCCO2)c1ccncc1	-17.6%	?	?	?	11.2µM*	?
CC(C)(C)OC(=O)N1CCC(c2c(C(=O)NCCN3CCOCC3)cnn2-c2cccc(F)c2)CC1	-3.3%	·	·	·	·	·
COc1ccc(-c2nsc(NC(=O)c3cccc(OC)c3)n2)cc1	10.7µM*	·	·	·	-36.3%	·
CCn1cc([N+](=O)[O-])c(C(=O)NCc2ccc3c(c2)OCO3)n1	3.5%	1.8%	-1.1%	-0.8%	·	2.7%
O=C(Nc1ccc(Br)cc1)C1OCCc2ccccc21 (centres undefined)	16.9µM*	23.9%	1.7%	?	·	27.7%
Cn1c(=O)c2c(nc(NCc3ccc4c(c3)OCO4)n2C)n(C)c1=O	0.6%	-0.9%	-1.9%	-1.3%	31.6µM*	3.8%
Cc1ccc2nc(-c3cccc(Br)c3)cc(C(=O)NC3=NCCS3)c2c1	5.36µM*	-0.8%	-9.4%	-0.1%	9.0%	20.6µM*
CC(C)(C)C(=O)Nc1cccc(C(=O)c2cccc(NC(=O)C(C)(C)C)c2)c1	?	-2.0%	-6.8%	2.8%	2.1%	?
CC(=O)Nc1nc(C)cs1	-1.6%	-4.8%	4.2%	0.4%	-6.7%	9.9%
CC(C)(C)C1=CC(=O)C(=O)C(C(C)(C)C)=C1	7.57µM*	-15.8%	-4.5%	-17.2%	-109.7%	?
CCOc1ccc(/C=N/NC(=O)c2ccc(Cn3cc([N+](=O)[O-])cn3)o2)cc1	4.78µM*	·	·	·	27.4%	·
O=C(CSc1nnc(SCc2ccc(Cl)cc2)s1)N1CCOCC1	15.1µM*	-15.3%	-0.3%	0.1%	-6.1%	-17.6%
COCC(=O)N1c2nc(-c3ccco3)nn2C2(CCCCC2)[C@@H]2CCCC[C@@H]21	-5.5%	·	·	·	·	·
CC(=O)Oc1ccc2c(=O)c(Oc3ccccc3[N+](=O)[O-])coc2c1	-8.1%	-1.1%	-1.5%	-1.3%	11.2%	1.8%
CCc1ccc(S(=O)(=O)/N=C2\C=C(Nc3cccc(C(=O)O)c3)C(=O)c3ccccc32)cc1	?	-16.8%	-26.2%	-6.6%	·	?
CCCCN(C)C(=O)c1cc2cc3ccc(OC)cc3nc2s1	0.757µM*	0.501µM*	?	0.447µM*	6.31µM*	?
COc1ccccc1OCCNC(=O)c1cccc(S(=O)(=O)N2CCN(Cc3ccccc3)CC2)c1	1.4%	-2.2%	-4.8%	0.7%	·	20.6µM*
SMILES	FLuc counter	NPC1 promoter act	ELG1 genotox	Rab9 prom act	SMN2 splice up	ELG1 repair inh
Cc1cccc(NC(=O)Cn2c(/C=C/c3ccccc3)nc3ccccc32)c1	3.01µM*	12.2%	23.1µM*	23.4%	·	?
COc1ccc(-n2nc3cc(C)c(N)c(Br)c3n2)cc1	1.07µM*	2.82µM*	7.31µM*	1.26µM*	7.94µM*	?
COc1ccccc1NC(=O)N1CCc2[nH]c3ccc(Cl)cc3c2C1	-2.0%	-0.3%	1.4%	-3.6%	-8.7%	16.4µM*
O=C1C(=O)N(C2CCN(S(=O)(=O)c3ccccc3)CC2)CCN1Cc1ccccc1	-2.3%	·	·	·	·	·
Cc1cc(OCc2cc(C(=O)N(C)Cc3ccccn3)no2)cc(C)c1Cl	12µM*	3.98µM*	?	3.98µM*	·	?
CC(=O)Nc1ccccc1OCC(O)CS(=O)(=O)c1ccc(C(F)(F)F)cn1 (centres undefined)	-0.5%	-8.6%	-4.0%	-0.8%	·	?
Cc1ccc(-n2c(SCC(=O)Nc3cc(S(=O)(=O)N4CCOCC4)ccc3Cl)nc3ccccc3c2=O)cc1	-15.5%	-0.4%	0.4%	-5.4%	6.9%	-15.7%
N/C(=N\OC(=O)c1ccc(Cl)c(Cl)c1)c1ccccn1	0.757µM*	3.16µM*	?	4.47µM*	14.1µM*	?
O=C(CSCc1cc(=O)[nH][nH]1)Nc1ccc(F)cc1	-5.1%	-1.8%	0.6%	-4.8%	·	9.4%
CC(=O)Nc1ccc(/C=N/N2C(C)CCCC2C)cc1 (centres undefined)	1.4%	11.0%	7.2%	16.3%	-29.1%	16.1%
Cc1ccccc1C(=O)NNC(=O)c1cc(S(=O)(=O)N2CCOCC2)ccc1C	-15.5%	0.8%	1.4%	0.2%	·	9.8%
NC(=O)c1ccccc1NC(=O)/C=C/c1ccc(Cl)cc1	1.69µM*	1.78µM*	3.66µM*	2.51µM*	12.6µM*	?
CCCCNC(=O)c1c(-c2ccccc2)c(-c2ccccc2)nn(C)c1=O	-1.1%	·	·	·	-1.7%	·
CC(=O)c1cccc(NC(=O)c2ccc(N(Cc3ccc(C)cc3)S(C)(=O)=O)cc2)c1	7.6%	0.1%	-25.9%	-2.5%	-14.9%	?
COC(=O)c1cc(NC(=O)/C=C/c2ccccc2)ccc1O	10.7µM*	?	6.8%	?	·	?
COc1ccc(OC)c(C2C=C(C34CC5CC(CC(C5)C3)C4)NC(=S)N2)c1 (centres undefined)	-0.6%	-2.7%	-4.7%	-3.7%	-22.3%	?
COCCn1c(C)cc(C(=O)CN2C(=O)NC3(CCCCCCC3)C2=O)c1C	15.1µM*	3.16µM*	?	3.98µM*	?	?
CCCc1ccc2oc(C(=O)N(C)CCn3ccnc3C)c(C)c2c1	?	-5.0%	7.1%	-1.3%	·	?
O=C(Nc1ccc(N2CCCCC2)cc1)c1cccnc1Cl	?	21.7%	20.6µM*	?	-5.7%	?
COc1cc(/C=N/NC(=O)c2ccc3c(c2)OCCO3)cc(Br)c1O	10.7µM*	1.9%	13.6%	15.5%	·	?
